The source made the active and inactive calls. How the source made its calls: active means hit-call score of the fitted dose curve at least 0.9, where 1 is the maximum; inactive means score below 0.9.
Test: APR_HepG2_CellLoss_1hr: Apredica 1-hour HepG2 Assay for Cell Loss (AID 2282668);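 further: curves fitted both ways against DMSO so gain or loss of cells counts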
Conditions: high-content imaging
Protocol: APR_HepG2_1hr is a cell-based, multiplexed-readout assay that uses HepG2, a human liver cell line, with measurements taken at 1 hour after chemical dosing in a 384-well plate.APR_HepG2_CellLoss_1hr is one of 10 assay component(s) measured or calculated from the APR_HepG2_1hr assay. It is designed to make measurements of cell number, a form of viability reporter, as detected with fluorescence intensity signals by HCS Fluorescent Imaging technology.Data from the assay component APR_HepG2_CellLoss_1hr was analyzed into 1 assay endpoint. This assay endpoint, APR_HepG2_CellLoss_1hr, was analyzed with bidirectional fitting relative to DMSO as the negative control and baseline of activity. Using a type of viability reporter, measures of all nuclear dna for gain or loss-of-signal activity can be used to understand the viability at the cellular-level. Furthermore, this assay endpoint can be referred to as a secondary readout, because this assay has produced multiple assay endpoints where this one serves a viability function. To generalize the intended target to other relatable targets, this assay endpoint is annotated to the cell cycle intended target family, where the subfamily is proliferation.
Cells were treated with dimethyl sulfoxide (DMSO) as a solvent control at a final concentration of 0.5% v/v or with compounds in DMSO with a resulting final DMSO concentration of 0.5% v/v. Compound treatment was done at concentrations of 0.39, 0.78, 1.56, 3.12, 6.24, 12.5, 25, 50, 100, and 200 uM in duplicate on each plate. Cells were treated with compounds for 1, 24, or 72 hr. Carbonyl […] m-chloro-phenylhydrazone (CCCP) and taxol were used as positive controls for mitochondrial function and cytoskeletal stability, respectively; DMSO served as the negative control for this experiment. Cells were fixed by the direct addition of 50 uL formaldehyde in Hank's Balanced Salt Solution (HBSS) to a final concentration of 3.7%. After incubation in the fixation medium for 30 min at room temperature (293-298 K), cells were rinsed twice with HBSS and treated with cell permeabilization buffer (16 uL of 0.5% Triton X-100) for 10 min at room temperature (293-298 K) before labeling. For mitochondrial membrane potential and mitochondrial measurements, pre-fixed cells were incubated with 50 uL of MitoTracker Red CMXRos (Invitrogen) at a concentration of 250 nM for 30 min before fixation. In the remaining cases, post-fixed cells were labeled by incubation with a multiplexed mixture of primary antibodies in HBSS for 60 min at room temperature (293-298 K) to detect immunoreactivity of c-Jun (1:500), phospho-histone H3 (1:100), phospho-histone H2A.x (1:200), p53 (1:400), alpha-tubulin (1:200) and Hoechst 33342 (2 ug/mL). Cells were labeled for multiplexed imaging on two separate plates: a) Hoechst 33342, MitoTracker Red, phospho-histone H3, and alpha-tubulin, and b) Hoechst 33342, phospho-histone H2A.x, and c-Jun. A final rinse with HBSS (50 uL) was performed before analysis. The primary and secondary antibodies for the proteins were phospho-histone H3 (rabbit anti-phospho-histone H3 and FITC-donkey anti-rabbit IgG), phospho-histone H2A.x (mouse anti-phospho-histone H2A.x and FITC-donkey anti-mouse IgG), c-Jun (rabbit anti-phospho-c-Jun and Cy3-donkey anti-rabbit IgG), p53 (sheep anti-p53 and Cy5-donkey anti-sheep IgG), alpha-tubulin (mouse anti-alpha-tubulin and Cy5-donkey anti-mouse IgG). These antibodies are available as the CellCiphr HepG2 assay kit (Millipore).Digital images of each well were captured using a Cellomics ArrayScan VTI (Thermo Scientific Cellomics) (0.8 NA objective, 0.63x optical coupler, and XF-93 filter set) at 20x magnification. The images were acquired using the autofocus feature of the ArrayScan instrument, which entails the following steps. First, the camera focuses on channel 1 (Hoechst 33342), where nuclei are identified. Second, a Z offset of 1 um is used for capturing mitochondria (MitoTracker Red). […]

SMILES	outcome	AC50
O=C(Nc1ccccc1)Nc1cnns1	inactive	
CC(C)N(C(=O)COc1nnc(C(F)(F)F)s1)c1ccc(F)cc1	inactive	
COC(=O)c1ccccc1S(=O)(=O)NC(=O)N(C)c1nc(C)nc(OC)n1	inactive	
CC(C)(C)C(O)C(Oc1ccc(Cl)cc1)n1cncn1 (stereo not given)	inactive	
CNC(=O)Oc1ccccc1OC(C)C	inactive	
CC(C)(C)C(O)/C(=C\c1ccc(Cl)cc1Cl)n1cncn1 (stereo not given)	inactive	
CCN(CC)C(=O)SCc1ccc(Cl)cc1	inactive	
COc1nn(CSP(=S)(OC)OC)c(=O)s1	inactive	
COP(=O)(OC)OC=C(Cl)Cl	inactive	
O=C1c2ccccc2C(=O)N1SC(Cl)(Cl)Cl	inactive	
O=S1OCC2C(CO1)C1(Cl)C(Cl)=C(Cl)C2(Cl)C1(Cl)Cl (stereo not given)	inactive	
OCCOc1ccccc1	inactive	
CCOc1nc(NC)nc(NC(=O)NS(=O)(=O)c2ccccc2C(=O)OC)n1	inactive	
CCC(C)(C)C(=O)OC1=C(c2ccc(Cl)cc2Cl)C(=O)OC12CCCCC2	inactive	
CCOC1Oc2ccc(OS(C)(=O)=O)cc2C1(C)C (stereo not given)	inactive	
CCS(=O)(=O)c1cccnc1S(=O)(=O)NC(=O)Nc1nc(OC)cc(OC)n1	inactive	
CNC(=O)Oc1cccc(N=CN(C)C)c1	inactive	
CC1(C)C(C=C(Cl)Cl)C1C(=O)OC(C#N)c1ccc(F)c(Oc2ccccc2)c1 (stereo not given)	inactive	
COP(=S)(OC)Oc1ccc([N+](=O)[O-])cc1	inactive	
[2H]C1([2H])[n+]2ccccc2-c2cccc[n+]2C1([2H])[2H]	inactive	

SMILES	outcome	AC50
N#CN	inactive	
ClC1C(Cl)C(Cl)C(Cl)C(Cl)C1Cl (stereo not given)	inactive	
CC[C@H](C)[C@H]1O[C@]2(C=C[C@@H]1C)C[C@@H]1C[C@@H](C/C=C(\C)[C@@H](O[C@H]3C[C@H](OC)[C@@H](O[C@H]4C[C@H](OC)[C@@H](O)[C@H](C)O4)[C@H](C)O3)[C@@H](C)/C=C/C=C3\CO[C@@H]4[C@H](O)C(C)=C[C@@H](C(=O)O1)[C@]34O)O2 (tested in a mixture with another compound)	inactive	
COC(=O)c1ccccc1S(=O)(=O)NC(=O)Nc1nc(C)nc(OC)n1	inactive	
CCC(C)(NC(=O)c1cc(Cl)c(C)c(Cl)c1)C(=O)CCl (stereo not given)	inactive	
N#Cc1c(Cl)c(Cl)c(Cl)c(C#N)c1Cl		15.8 µM (active)
C[C@H]1[C@H](c2ccc(Cl)cc2)SC(=O)N1C(=O)NC1CCCCC1	inactive	
CNC(=O)CSP(=S)(OC)OC	inactive	
CCOCN(C(=O)CCl)c1c(C)cccc1CC	inactive	
O=C(O)CCCOc1ccc(Cl)cc1Cl	inactive	
CCc1ccc(C(=O)NN(C(=O)c2cc(C)cc(C)c2)C(C)(C)C)cc1	inactive	
O=C(NC(=O)c1c(F)cccc1F)Nc1ccc(OC(F)(F)C(F)OC(F)(F)F)c(Cl)c1 (stereo not given)	inactive	
CCCN(CCOc1c(Cl)cc(Cl)cc1Cl)C(=O)n1ccnc1	inactive	
CCC(C)Nc1c([N+](=O)[O-])cc(C(C)(C)C)cc1[N+](=O)[O-] (stereo not given)	inactive	
CC(C)OC(=O)Nc1cccc(Cl)c1	inactive	
CNC(=O)/C=C(\C)OP(=O)(OC)OC	inactive	
CN1CSC(=S)N(C)C1	inactive	
COP(=S)(OC)Oc1ccc(SC)c(C)c1	inactive	
Cc1[nH]c(=O)n(C(C)(C)C)c(=O)c1Cl	inactive	
O=C(O)COc1ccc(Cl)cc1Cl	inactive	
